Screening results as filed in PubChem BioAssay.
H9c2 protect: cardioprotection against H2O2-induced cell death, primary screen, uHTS, H9c2 cells, ATPLite luminescence. protection from H2O2 cell death, % at 20 µM. 360,000 tested, 0.63% active. H9c2 cardiomyocytes, H2O2 injury protection, 2 h;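 active means compounds giving at least 50% protection of heart cells from peroxide-induced death in the single-dose screen, raw or plate-pattern-corrected value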;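 further: 0% = DMSO wells with peroxide and 100% = DMSO wells without peroxide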
PfGluPho inh: PfG6PD enzyme inhibitors, primary screen, biochemical, fluorescence intensity, uHTS | glucose-6-phosphate dehydrogenase-6-phosphogluconolactonase (Plasmodium falciparum 3D7) | PfGluPho enzyme, NADPH resazurin-diaphorase fluorescence | inhibition, % at 20 µM | 350,000 tested, 0.78% active;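 active means inhibition reaching at least a set limit at 20 µM in the primary screen, cut at about 59% in these data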;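 further: 0% = DMSO wells with substrate and 100% = DMSO wells lacking glucose-6-phosphate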
NadD inh: inhibitors of S. aureus NadD, primary screen, biochemical, colorimetric, uHTS; inhibition, % at 20 µM; AID 602399, 2012; Nicotinate-nucleotide adenylyltransferase NadD (Staphylococcus aureus N315); purified NadD enzyme, colorimetric absorbance read-out; 360,000 tested, 0.78% active; in the data active means inhibition above about 26%
APOBEC3G inh: APOBEC3G DNA deaminase inhibitors, primary screen, biochemical, fluorescence, single-stranded DNA substrate, uHTS; recombinant A3G, ssDNA deamination FAM/TAMRA fluorescence; inhibition, % at 20 µM; 330,000 tested, 0.28% active; AID 493012, 2011;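 active means inhibition of at least 40% at 20 µM, with no more than 30% in the related APOBEC3A deaminase screen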;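 further: plate controls were DMSO wells with A3G for no effect and wells lacking A3G enzyme for full effect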
Target sequence (Q9HC16 whole entry, looked up): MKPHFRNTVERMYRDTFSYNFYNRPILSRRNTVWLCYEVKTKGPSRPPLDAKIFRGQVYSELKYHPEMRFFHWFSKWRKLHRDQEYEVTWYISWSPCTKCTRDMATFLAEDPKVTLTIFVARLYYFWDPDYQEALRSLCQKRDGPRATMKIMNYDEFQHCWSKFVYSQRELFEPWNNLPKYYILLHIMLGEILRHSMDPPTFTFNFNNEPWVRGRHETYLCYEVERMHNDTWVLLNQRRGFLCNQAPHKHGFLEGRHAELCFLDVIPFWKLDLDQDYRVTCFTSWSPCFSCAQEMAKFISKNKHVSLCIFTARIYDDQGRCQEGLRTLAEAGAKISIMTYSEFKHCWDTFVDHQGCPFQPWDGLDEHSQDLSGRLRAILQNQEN
A3A deaminase: APOBEC3A ssDNA deaminase inhibitors, primary screen, selectivity assay for APOBEC3G inhibitor project, biochemical, FAM/TAMRA oligo cleavage fluorescence; DNA dC->dU-editing enzyme APOBEC-3A (Homo sapiens), P31941; recombinant A3A, FAM/TAMRA ssDNA deamination fluorescence; inhibition, % at 20 µM; 330,000 tested, 0.41% active; AID 493011, 2011;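 active means at least 40% inhibition at 20 µM here, with at most 30% in a related deaminase screen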;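 further: plate controls were A3A with DMSO for no effect and wells lacking A3A enzyme for full effect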
Target sequence (P31941 whole entry, looked up): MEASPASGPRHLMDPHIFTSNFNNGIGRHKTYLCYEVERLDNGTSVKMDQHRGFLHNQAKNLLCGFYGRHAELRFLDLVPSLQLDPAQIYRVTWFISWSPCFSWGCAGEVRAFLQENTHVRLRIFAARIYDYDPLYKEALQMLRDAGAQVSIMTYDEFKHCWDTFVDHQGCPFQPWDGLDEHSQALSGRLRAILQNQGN
H9c2 TAG inh: inhibitors of triacylglycerol accumulation, primary screen, cell-based, uHTS, fluorescence, H9c2; H9c2 cells, Nile Red lipid (TAG) fluorescence; cells loaded with 200 µM oleic acid; inhibition, % at 12.5 µM; 230,000 tested, 0.66% active; AID 651582, 2012;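 active means pattern-corrected inhibition of lipid staining of at least 50% with the nuclear-stain viability signal not falling by more than 50%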;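 further: 0% = DMSO wells and 100% = triacsin C control wells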
APOBEC3A confirm: APOBEC3A deaminase inhibitors, retest, confirmation, selectivity assay for APOBEC3G inhibitor project, biochemical, single concentration, fluorescence readout | recombinant A3A, ssDNA deaminase UDG fluorescence assay | 1,400 tested, 63% active | shares compounds with A3A deaminase | inhibition, % at 20 µM;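 active means inhibition reaching a set limit, 80% of the first screen's cutoff, at 20 µM in any replicate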;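 further: plate controls were DMSO wells with A3A for no effect and wells lacking A3A enzyme for full effect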
UDG A3A counter: E. coli UDG inhibitors, confirmation, counter-screen for APOBEC3A inhibitor project, biochemical, single concentration, fluorescence, FAM/TAMRA oligo | shares compounds with A3A deaminase | UDG counterscreen, FAM/TAMRA uracil oligo fluorescence | inhibition, % at 20 µM | 1,000 tested, under 10 active; call rule not given here
* marks the source's active call; other numbers are inactive results; nt = no result given; + = active, no number. Only some compounds are listed: those with a hit (about 2.9% of all), similar ones and a draw of the others.

SMILES	H9c2 protect	PfGluPho inh	NadD inh	APOBEC3G inh	A3A deaminase	H9c2 TAG inh	APOBEC3A confirm	UDG A3A counter
CCOC(=O)C1CN(C(=O)OCC)CC1=NNC(N)=O (stereo not drawn)	0	-9	-1	nt	nt	18	nt	nt
O=S(=O)(N/N=C/c1cccc(OC2CSC2)c1)c1ccccc1	-4	1	-5	-9	-1	nt	nt	nt
CN1CCN(S(=O)(=O)c2cccc(C(=O)Nc3cc(C(F)(F)F)ccc3N3CCCCC3)c2)CC1	0	23	-7	11	44*	24	18	nt
COc1ccc(C=NCCC2(O)CC(C)N(C)CC2C)cc1 (stereo not drawn)	3	-1	3	1	48*	1	1	nt
C=CCn1c(SCc2nc3ccccc3nc2C)nnc1-c1ccoc1C	0	12	3	-5	45*	3	-1	3
O=C(COC(=O)c1cc2c(s1)CCC2)Nc1ccc(F)cc1	1	-10	1	23	45*	-11	49*	7
Cc1nnc(NC(=O)C(C)Sc2nncn2C)s1 (stereo not drawn)	13	0	-2	-3	69*	-1	-8	-3
CCN1C(=NCCc2c[nH]c3ccccc23)N[C@@H](c2ccccc2)[C@H](C(=O)OC)[C@H]1C	1	-4	1	4	51*	7	45*	-2
Cc1ccc(OCc2ccoc2C(=O)O)cc1C	-3	4	-3	11	42*	7	37*	1
COC(=O)c1ccc2c(c1)C(C)(C)C(/C=C/c1ccc(OC)c(OC)c1OC)=[N+]2C	-20	26	19	24	95*	125	83*	2
CC(C)CCOCC(O)CCC(=O)NNC(=S)Nc1ccccc1 (stereo not drawn)	1	-10	2	-4	92*	-13	-4	1
COc1ccc(C(=O)O)cc1S(=O)(=O)Nc1ccc2cn[nH]c2c1	8	10	3	-1	-1	0	nt	nt
Cc1nc2ccc(NC(=O)C3COc4ccccc4O3)cc2s1 (stereo not drawn)	-3	25	3	16	49*	7	60*	2
O=C(CC1(O)C(=O)Nc2ccccc21)c1ccc2c(c1)OCO2 (stereo not drawn)	-1	-2	-1	-2	79*	nt	4	0
Cc1cccc(OCC(=O)NCCNC(=O)c2ccco2)c1	-1	1	6	-7	-3	nt	nt	nt
CC[n+]1ccc(C)c2cc(P(=O)(c3ccccc3)c3ccccc3)ccc21	3	9	9	26	63*	2	+	4
Cc1ccc(NC(=O)c2cccnc2C(=O)O)nc1	2	-13	-3	-8	-2	nt	nt	nt
CCCC(CCC)C(=O)Nc1cccc(C(=O)O)c1	1	-4	7	-4	-4	nt	nt	nt
Cc1[nH]c(=O)c(C#N)c(C)c1CCC(=O)Nc1cc(S(C)(=O)=O)ccc1Cl	-5	-3	-9	18	73*	nt	42*	-3
CCCCC[C@@H](C)N1C[C@@H](COCc2ccccc2)Oc2cc(N3CC[C@H](N(C)C)C3)ccc2S1(=O)=O	nt	nt	7	nt	nt	nt	nt	nt
COc1ccc(C(C)(O)c2nc(-c3ccncc3)cs2)cc1 (stereo not drawn)	-22	nt	-10	nt	nt	-2	nt	nt
CC(C)(C)OC(=O)N1CC(O)CC1C(=O)OCC(=O)c1ccc(Cl)cc1 (stereo not drawn)	-4	-4	-2	5	42*	nt	2	nt
CCCCCCC(=O)Nc1nc(C)c(-c2csc(Nc3cc(OC)ccc3OC)n2)s1	-12	26	29	18	3	43	nt	nt
C#CCOCCOCCOCCNc1nc(N2CCN(C(=O)CCCCCCCCCCNC(=O)[C@H](CCCCN)n3cc(CCO)nn3)CC2)nc(N2CCN(C(=O)CCCCCCCCCCNC(=O)[C@H](CCCCN)n3cc(CCCC(=O)O)nn3)CC2)n1	-4	58	12	0	1	-3	nt	nt
CCC(=O)c1ccc(OCC(=O)Nc2cc(S(=O)(=O)N3CCCCC3)ccc2N2CCN(CC)CC2)cc1	0	6	-2	13	55*	24	66*	-2
SMILES	H9c2 protect	PfGluPho inh	NadD inh	APOBEC3G inh	A3A deaminase	H9c2 TAG inh	APOBEC3A confirm	UDG A3A counter
O=C(/C=C\c1ccc2c(c1)OCO2)Nc1nnc(SCC(=O)OCc2ccccc2)s1	nt	nt	nt	1	1	nt	nt	nt
CC1CC(OCC(O)C[N+]2(C)CCOCC2)CC(C)(C)C1 (stereo not drawn)	-6	-2	15	18	62*	10	69*	4
COc1cc(OC)cc(C(=O)Nc2cc(C)nn2-c2ccccc2)c1	4	-18	-4	-2	0	nt	nt	nt
CC(C)N(Cc1ccccc1)C(=O)COC(=O)c1ccc(O)cc1	4	-26	0	-2	-1	-3	nt	nt
O=C(NC1CCCc2ccccc21)c1cc(Cl)ccn1 (stereo not drawn)	-1	-6	10	12	62*	nt	30	nt
O=C(c1cnn2c1NC(c1ccc(Br)cc1)CC2C(F)(F)F)N1CCN2CCCC2C1 (stereo not drawn)	0	3	-3	3	2	nt	nt	nt
N#Cc1c(NCCCO)nc(-c2ccco2)c2c1CCCC2	37	-3	1	-1	-2	12	nt	nt
CNC(=O)c1ccc(NC(=O)C2CCN(c3ncnc4sc(C)c(C)c34)CC2)cc1	-2	-4	8	-6	-3	1	nt	nt
CCOC(=O)C1=CN(Cc2cccc(-c3ccc(Cl)nc3)c2)S(=O)(=O)N(C)C1C (stereo not drawn)	-8	4	-7	-4	-1	-13	nt	nt
C=CCn1c(SCC(=O)Nc2ccccc2OC)nnc1-c1ccccn1	4	21	-4	-4	-1	nt	nt	nt
CC(C)(C)c1ccc(C(=O)CSc2nc3ccccc3c(=O)[nH]2)cc1	-5	-9	8	-6	0	nt	nt	nt
COc1cc(CN2CCC(C(=O)NC(c3ccc(F)cc3)c3ccc4ccccc4n3)CC2)cc(OC)c1 (stereo not drawn)	2	nt	1	nt	nt	48	nt	nt
C[N+]1(CC(O)c2ccccc2)CCCCCC1 (stereo not drawn)	5	-2	9	24	69*	7	64*	3
CC1CCN(c2[nH]c(=S)c(C#N)c3c2CCCC3)CC1	6	43	0	-6	-3	nt	nt	nt
